CYP2C9 inh: human CYP2C9 inhibition | P11712 | CYP2C9 Supersomes, luciferin-H conversion, luminescence | inhibition, % at 5 µM | actives 20% (n = 96,000) | AID 777;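 active means blocking of liver enzyme CYP2C9 beyond about 50% at 5 µM, limit read from the data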
CYP2C9 act: increases human cytochrome P450 2C9 activity; recombinant CYP2C9, luciferin-H conversion, luminescence; hits give high values; factor 1 = untreated enzyme, 0 = blocked; activation factor at 5 µM; actives 1.4% (n = 96,000); AID 1024;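 active means activation factor of 2 or more for CYP2C9 at a 5 µM dose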
CYP2C19 inh: blocks human cytochrome P450 2C19. actives 21% (n = 96,000). CYP2C19 Supersomes, luciferin-H EGE luminescence, 30 min. P33261. AID 778. inhibition, % at 5 µM;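 active means CYP2C19 inhibition above a set limit at 5 µM in the primary screen, cut at about 50% in these data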
Target sequence (P33261 whole entry, looked up): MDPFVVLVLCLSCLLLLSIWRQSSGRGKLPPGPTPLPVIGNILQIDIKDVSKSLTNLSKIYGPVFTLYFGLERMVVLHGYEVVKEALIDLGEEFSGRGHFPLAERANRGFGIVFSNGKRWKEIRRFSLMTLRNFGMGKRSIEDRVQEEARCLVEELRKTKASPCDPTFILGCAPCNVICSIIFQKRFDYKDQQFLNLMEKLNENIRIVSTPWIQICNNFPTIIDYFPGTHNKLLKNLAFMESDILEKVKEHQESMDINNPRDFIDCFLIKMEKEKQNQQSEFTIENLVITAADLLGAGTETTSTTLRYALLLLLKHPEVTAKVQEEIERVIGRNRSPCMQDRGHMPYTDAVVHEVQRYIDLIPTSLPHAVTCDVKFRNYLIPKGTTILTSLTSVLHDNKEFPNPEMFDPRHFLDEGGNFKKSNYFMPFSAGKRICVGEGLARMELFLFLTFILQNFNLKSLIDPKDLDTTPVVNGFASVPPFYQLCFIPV
Cav3 T inh: blocks human Cav3.2 T-type calcium channel; Cav3.2-expressing cells, Fluo-4 calcium fluorescence FDSS; hits give low values; B-score at 10 µM; actives 4% (n = 100,000);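 active means single-dose well whose peak fluorescence ratio is a statistical outlier from its plate by either plate-standardised score or position-corrected B-score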
CYP2C19 act: activators of human cytochrome P450 2C19; activation factor at 5 µM; P33261; recombinant CYP2C19, luciferin-H EGE luminescence; hits give high values; 0 = fully inhibited enzyme, 1 = untreated enzyme; AID 1025; 96,000 tested, under 10 active;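 active means activation factor of at least 2 at 5 µM in the primary screen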
A number is an active result; 0 = inactive; - = no result shown. Shown are actives, neighbours in structure and some others; about 27% of the full set was active somewhere.

SMILES	CYP2C9 inh	CYP2C9 act	CYP2C19 inh	Cav3 T inh	CYP2C19 act
O=C(Nc1ccccc1-c1nc2ccccc2s1)c1cccnc1Cl	0	0	0	0	0
CCC(=O)N1CCCc2cc(S(=O)(=O)N3CCN(c4ccccn4)CC3)ccc21	79.7	0	50.1	0	0
Cc1sc2ncnc(NCCN3CCOCC3)c2c1C	0	0	0	0	0
Cn1ncc(C#N)c1NC(=O)C1CC(c2ccc(Cl)c(Cl)c2)=NO1 (configuration not stated)	51	0	85	0	0
CSc1n[nH]c(-c2sccc2OCc2ccc(C)cc2)n1	57.5	0	82.9	-3.74	0
CCOC(=O)c1nnn(-c2nonc2N)c1CN(C)Cc1ccccc1	82.6	0	0	-	0
COC(=O)c1cc(NS(=O)(=O)c2ccc3c(c2)CCC(=O)N3)cc(C(=O)OC)c1	57	0	68	0	0
COc1ccc(C)cc1S(=O)(=O)N1CCN(S(=O)(=O)c2cc(C)ccc2OC)C(C)C1 (configuration not stated)	99	0	100	0	0
CCCn1cc(SCC(=O)Nc2nnc(C)s2)c2ccccc21	63	0	0	0	0
CCOC(=O)C1CCCN(S(=O)(=O)c2ccccc2)C1 (configuration not stated)	0	0	0	0	0
COCC(C)NC(=O)COc1ccc(Cl)cc1Cl (configuration not stated)	-	-	-	0	-
COc1c(F)c(F)c(C(=O)Nc2ccc(N3CCN(C(C)=O)CC3)c(Cl)c2)c(F)c1F	66	0	0	0	0
Cn1nc([N+](=O)[O-])nc1N1CCN(c2ccc(F)cc2)CC1	0	0	0	0	0
Cc1ccc2c(c1)CC1(CN2C)C(=O)OC(C)(C)OC1=O	0	0	0	0	0
Cc1ccnc(NC(=O)CCCOc2cc(=O)n(C)c3ccccc23)c1	0	0	0	0	0
Cc1ccc(CNC(=O)CNS(=O)(=O)c2cccc3nsnc23)cc1	52	0	0	-	0
Cc1ccc(-c2noc(CCC(=O)NCC3CCN(Cc4cccc(C)c4)CC3)n2)cc1	0	0	0	0	0
O=C(Cc1ccccc1)N/N=C/c1ccccc1OCc1ccc(Cl)cc1	62	0	0	0	0
COCCN=C1Sc2nc3ccc(C)cc3cc2CN1Cc1ccco1	68	0	59	0	0
Cc1cc2n(n1)C(c1sccc1C)Nc1ccccc1-2 (configuration not stated)	56.4	0	65.9	0	0
CNCCCNCc1ccc(SC)cc1	0	0	0	0	0
Cc1ccc(C)c(N2CCN(C(=O)Cn3cccc3)CC2)c1	0	0	0	0	0
COc1cccc(N2CCN(C(=O)C3C4C=CC5(CN(Cc6ccccc6Cl)C(=O)C35)O4)CC2)c1 (configuration not stated)	62	0	0	0	0
Cc1cc(C(=O)CN2C(=O)CCC2=O)c(C)n1Cc1ccccc1	0	0	62	0	0
COc1ccc(OC)c(C(=O)COC(=O)c2ccc(C)o2)c1	0	0	93	0	0
SMILES	CYP2C9 inh	CYP2C9 act	CYP2C19 inh	Cav3 T inh	CYP2C19 act
Cc1cc2cc(CN(CCCO)S(=O)(=O)c3cccc4nsnc34)c(=O)[nH]c2cc1C	93	0	0	0	0
O=C(CC1SC2=NCCN2C1=O)Nc1ccc(Br)cc1 (configuration not stated)	-	-	-	0	-
COC(=O)c1ccc(S(=O)(=O)NCc2cccc(OC)c2)n1C	0	0	60.4	0	0
COC(=O)c1ccsc1NC(=O)CN1C(=O)CCC1=O	-	-	-	0	-
CCn1c(SCC(=O)c2ccccc2)nc2c(c1=O)SC(C)C2 (configuration not stated)	89.9	0	0	0	0
CC(C)CN(C(=O)CSc1nnc2c(Cl)cc(C(F)(F)F)cn12)C1CCS(=O)(=O)C1 (configuration not stated)	0	0	0	0	0
O=C(CN1CCOCC1)NC1C2CC3CC(C2)CC1C3 (configuration not stated)	0	0	0	0	0
CCOC(=O)c1ccc(NC(=S)NCC(O)c2ccccc2)cc1 (configuration not stated)	0	0	0	-	0
O=C(NCc1ccc2c(c1)OCO2)c1cccc(S(=O)(=O)N2CCOCC2)c1	0	0	0	0	0
Cc1ccccc1NCCNc1ccccc1C	0	0	83	0	0
Cc1cc(C(=O)CSc2ccc(F)cc2)cc(C)c1OC(=S)N(C)C	81	0	94	0	0
CCCCN(CC)CCNc1c(NC2CCN(C(=O)OCC)CC2)c(=O)c1=O	66	0	0	0	0
O=C(Nc1ccncc1)c1ccc(F)cc1	61	0	88	0	0
COc1ccc(S(=O)(=O)NNC(=O)c2csc(-n3nc(C)cc3C(F)(F)F)n2)cc1OC	54	0	0	0	0

Assay outcomes: PubChem, several laboratories
